Calls of active or inactive are those of the source. Rule for the calls: active = hit-call score of the fitted dose curve at least 0.9, where 1 is the maximum; inactive = score below 0.9.
Read-out: TIMP metallopeptidase inhibitor 2 (TIMP2), TIMP2 (gene 7077)
Test: BSK_KF3CT_TIMP2: BioMAP Diversity Plus: KF3CT Assay for TIMP metallopeptidase inhibitor 2 (TIMP2) Biomarker Activity (AID 2283071)
Details: primary human keratinocytes with fibroblasts; actives raise or lower the signal
Description: BSK_KF3CT is a cell-based, multiplexed-readout assay that uses keratinocytes and foreskin fibroblasts, a human skin primary cell co-culture, with measurements taken at 24 hours after chemical dosing in a 96-well plate.BSK_KF3CT_TIMP2 is an assay component measured in the BSK_KF3CT assay. It measures TIMP-2 antibody related to regulation of gene expression using ELISA technology.Data from the assay component BSK_KF3CT_TIMP2 was analyzed into 1 assay endpoint. This assay endpoint, BSK_KF3CT_TIMP2, was analyzed with bidirectional fitting relative to DMSO as the negative control and baseline of activity. Using a type of binding reporter, gain or loss-of-signal activity can be used to understand changes in the signaling as they relate to the gene TIMP2. Furthermore, this assay endpoint can be referred to as a primary readout, because this assay has produced multiple assay endpoints where this one serves a signaling function. To generalize the intended target to other relatable targets, this assay endpoint is annotated to the protease inhibitor intended target family, where the subfamily is metalloproteinase inhibitor.
The levels of cell surface (or secreted, indicated by the prefix "s") biomarker endpoints were measured by ELISA. Overt cytotoxicity to cells in confluent adherent cultures (all systems other than the BT system) was assessed by measuring total protein levels using sulforhodamine B (SRB) staining in parallel cultures at the time of biomarker measurements, indicated as SRB endpoints. For proliferation assays for adherent cell types, individual cell types are cultured at sub-confluence and relative cell numbers quantified by SRB staining at time points optimized for each system (48 h: 3C and CASM3C systems; 72 h: BT and HDF3CGF systems; 96 h: SAg system). SRB was performed by staining cells with 0.1% SRB after fixation with 10% TCA and reading wells at 560 nm.Viability and proliferation of PBMC (T cells) was quantified by Alamar Blue reduction for the SAg and BT systems. For PBMC viability (referred to as PBMC Cytotoxicity within the assay endpoint names), cells were plated (75,000/well in a 96-well plate) and then chemical samples added for 1 h before addition of activators, SEB and TSST-1 (20 ng/mL final concentration each). Cells were incubated for 90 h. Then, Alamar Blue (20 uL/well) (Invitrogen, Cat DAL1100) was added for 6 h, and the plates were read with a fluorescence microplate reader at 546/580 nm (excitation/emission). For PBMC proliferation, cells were plated and activated as above but incubated for only 16 h prior to addition of Alamar Blue. Plates were read after 6 h.

Row | SMILES | outcome | AC50
1 | COc1cc(C(C)C)c2c(c1)S(=O)(=O)N(COc1cc(=O)n3cccc(OCCN4CCCCC4)c3n1)C2=O | inactive | 
2 | CCOC(N)=O | inactive | 
3 | Cc1nccn1-c1ccc(Sc2cccc(C3(C(N)=O)CCOCC3)c2)cc1 | inactive | 
4 | C[Si](C)(C)C(F)(F)C(F)(F)C(F)(F)F | inactive | 
5 | CC(=O)c1ccccc1 | inactive | 
6 | c1ccc2cc3ccccc3cc2c1 | inactive | 
7 | O=S1(=O)CCCO1 | inactive | 
8 | CCCCCCOC(=O)CC(CC(=O)OCCCCCC)(OC(=O)CCC)C(=O)OCCCCCC | inactive | 
9 | CCCCOC(=O)c1ccccc1 | inactive | 
10 | O=S(=O)(O)CCC(F)(F)C(F)(F)C(F)(F)C(F)(F)C(F)(F)C(F)(F)F | inactive | 
11 | COCc1nnc(-c2ccc[n+]([O-])c2)n1-c1c(Cl)c(Cl)cc2[nH]c(=O)c(=O)[nH]c12 | inactive | 
12 | O=C(O)[C@H](O)[C@@H](O)C(=O)O | inactive | 
13 | CCCCCCCCN(C)C | inactive | 
14 | FC(F)(F)C(F)(F)C(F)(F)C(F)(F)C(F)(F)C(F)(F)I | inactive | 
15 | NNC(=O)c1ccncc1 | inactive | 
16 | OC[C@H]1O[C@@](CO)(O[C@H]2O[C@H](CO)[C@@H](O)[C@H](O)[C@H]2O)[C@@H](O)[C@@H]1O | inactive | 
17 | O=C(O)c1cccc(C(=O)O)c1 | inactive | 
18 | CC(C)C(=O)Nc1ccc([N+](=O)[O-])c(C(F)(F)F)c1 | inactive | 
19 | CCOc1ccc2[nH]cc(C(=O)NCc3ccccc3)c(=O)c2n1 | inactive | 
20 | OCC(CO)(CO)CO | inactive | 

Row | SMILES | outcome | AC50
21 | c1ccc2ncccc2c1 | inactive | 
22 | CCCCC(CC)C(=O)OCCOCCOCCOC(=O)C(CC)CCCC (stereo not given) | inactive | 
23 | Cc1ccc(S(=O)(=O)NC(=O)NN2CCCCCC2)cc1 | inactive | 
24 | CCCCCOC(C)=O | inactive | 
25 | CCCCCCCCCC | inactive | 
26 | C=CCc1cc(S(=O)(=O)c2ccc(O)c(CC=C)c2)ccc1O |  | 17.3 µM (active)
27 | Cn1cc[nH]c1=S | inactive | 
28 | C[C@]12C=CC(=O)C=C1CC[C@H]1[C@@H]3C[C@@H](O)[C@](O)(C(=O)CO)[C@@]3(C)C[C@H](O)[C@@]12F | inactive | 
29 | CCc1ccc(O)c(C(C)(C)C)c1 |  | 36.5 µM (active)
30 | FC(F)=C(F)C(F)(F)C(F)(F)C(F)(F)C(F)(F)C(F)(F)C(F)(F)F | inactive | 
31 | FC(F)C(F)(F)COCC1CO1 (stereo not given) | inactive | 
32 | OC(O)(C(F)C(O)(O)C(F)(F)F)C(F)(F)F | inactive | 
33 | O=C(NO)C1(NS(=O)(=O)c2ccc(Oc3ccc(F)cc3)cc2)CCOCC1 | inactive | 
34 | CCCCN1C(=O)[C@@H]([C@H](O)C2CCCCC2)NC(=O)C12CCN(Cc1ccc(Oc3ccc(C(=O)O)cc3)cc1)CC2 | inactive | 
35 | CCCCCCCC1CCC(=O)O1 (stereo not given) | inactive | 
36 | CCCc1ccccc1 | inactive | 
37 | OCCNCCO | inactive | 
38 | O=S(=O)(O)c1ccc(N=Nc2c(O)ccc3cc(S(=O)(=O)O)ccc23)cc1 | inactive | 
39 | Cc1cccc(O)c1C | inactive | 
40 | NCC(F)(F)C(F)(F)C(F)(F)C(F)(F)F | inactive | 

— PubChem BioAssay (EPA / NIEHS)
